Unmarked numbers belong to inactive results. Records with an inconclusive call do not appear. The source made the active and inactive calls. Unless noted, the call rests on the fitted dose curve; in most records, active means well fitted inhibition curve with a large enough effect; inconclusive means small, poorly fitted or top-dose-only effect; inactive means flat fitted curve, though single readings scatter.
Experiments:
[1] = Drug repurposing screens with cells derived from glioblastoma tumor samples (AID 1345199); settings: GBM patient neurospheres viability, ATP luminescence, 48 h; further: nearly all actives have a fitted effect of over 40% in size; further: potency means the concentration at half of the fitted maximal effect; on activity, negative = cell killing: on the % scale 0 is the no-effect control and ±100 the full control effect
Outline: (§1)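 Four patient lines of CD133+ GBM neurospheres were screened at several concentrations; hits were retested in those lines plus three slower-growing GBM lines, using 48-hour treatment and ATP-based viability.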

astro = control astrocytes; assay: as above; settings: viability, ATP luminescence, 48 h; series mostly up to 45.9 µM
Outline: as §1

[2] = qHTS assay for small molecule activators of the human pregnane X receptor (PXR) signaling pathway (AID 720659; call rule not given here; further: 0% is about no effect); settings: DPX-2 HepG2 CYP3A4-luciferase, 24 h; series mostly up to 92.3 µM
[3] = target: Nuclear receptor subfamily 1 group I member 2 (Rattus norvegicus) (UniProt Q9R1A7); assay: qHTS assay for small molecule activators of the rat pregnane X receptor (rPXR) signaling pathway (AID 651751; call rule not given here; further: 0% is about no effect); settings: rPXR reporter cells, luciferase (One-Glo), 24 h
[4] = at 45.9 µM (top of the series), tumour line B
[5] = at 45.9 µM (top of the series), tumour line D
[6] = at 46.1 µM (top of the series), tumour line C

Chain of Nuclear receptor subfamily 1 group I member 2 (Rattus norvegicus) (Q9R1A7 whole entry, looked up): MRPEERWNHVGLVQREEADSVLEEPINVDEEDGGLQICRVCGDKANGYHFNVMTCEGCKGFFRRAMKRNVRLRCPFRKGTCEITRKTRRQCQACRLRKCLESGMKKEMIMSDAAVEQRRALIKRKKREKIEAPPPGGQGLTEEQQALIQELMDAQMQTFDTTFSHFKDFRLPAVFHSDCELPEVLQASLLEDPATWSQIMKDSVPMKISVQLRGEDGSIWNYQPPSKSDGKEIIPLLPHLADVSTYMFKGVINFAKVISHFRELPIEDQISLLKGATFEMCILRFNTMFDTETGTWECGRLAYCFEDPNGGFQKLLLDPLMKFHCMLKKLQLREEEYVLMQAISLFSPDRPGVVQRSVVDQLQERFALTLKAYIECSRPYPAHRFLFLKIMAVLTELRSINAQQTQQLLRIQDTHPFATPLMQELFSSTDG

N#CC1(N2CCCCC2)CCCCC1
activity, negative = cell killing [1, 4]: -11.3% | activity, negative = cell killing [1, 5]: -14.5% | activity, negative = cell killing [1, 6]: -18% | Potency (astro): inactive

O=[N+]([O-])C(Br)(CO)CO
activity, negative = cell killing [1, 6]: -7.96% | Potency ([1]; tumour line A): 35.5 µM (active) | Potency (astro): 22.4 µM (active) | outcome [2]: inactive

O=[N+]([O-])c1cc(I)c(O)c(I)c1
activity, negative = cell killing [1, 6]: -4.29% | Potency ([1]; tumour line A): 25.1 µM (active) | Potency ([1]; tumour line D): 22.4 µM (active) | Potency (astro): 35.5 µM (active)

O=C(OCCN1CCCCC1)C(O)(c1ccccc1)c1ccccc1
activity, negative = cell killing [1, 4]: -11.1% | activity, negative = cell killing [1, 5]: -8.82% | activity, negative = cell killing [1, 6]: -26.9% | Potency (astro): inactive

O=C1OC2(c3cc(Br)c(O)cc3Oc3c2cc(Br)c(O)[c]3[Hg])c2ccccc21 (stereo not given)
activity, negative = cell killing ([1]; at 20 µM (top of the series), tumour line C): -9.78% | Potency ([1]; tumour line A): 14.1 µM (active) | Potency (astro): inactive

C=CCN=C=S
activity, negative = cell killing [1, 4]: -6.51% | activity, negative = cell killing [1, 5]: -10.4% | activity, negative = cell killing [1, 6]: 6.26% | Potency (astro): inactive | max response [3]: 3.71% | outcome [2]: inactive
